# Experiments:
# Assay in all cases: SPOT peptide array binding signal intensity (averaged, normalized) (arbitrary units (background-subtracted, floor 0; scale differs between SH3 domains)); higher = stronger binding of the SH3 domain to the peptide
# AgAbp1 = molecular target: AgAbp1
# Summary of the method: (§1)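 The binding signal is the normalized, background-subtracted spot intensity averaged over replicates; its arbitrary units differ between domains. It was obtained by incubating 10 μg/ml GST-fused SH3 domains from four yeast species overnight at 4°C in TBS-based blocking buffer on cellulose membranes with synthetic 15-mer peptides, cysteines replaced by serines, then detecting with anti-GST antibody, HRP anti-mouse secondary and luminol.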
# AgBbc1 = molecular target: AgBbc1
# Summary of the method: as §1
# AgBem1-D1 = molecular target: AgBem1-D1
# Summary of the method: as §1
# AgBzz1-D1 = molecular target: AgBzz1-D1
# Summary of the method: as §1
# AgBzz1-D2 = molecular target: AgBzz1-D2
# Summary of the method: as §1
# AgCyk3 = molecular target: AgCyk3
# Summary of the method: as §1
# AgFus1 = molecular target: AgFus1
# Summary of the method: as §1
# AgHof1 = molecular target: AgHof1
# Summary of the method: as §1
# AgHse1 = molecular target: AgHse1
# Summary of the method: as §1
# AgLsb1 = molecular target: AgLsb1
# Summary of the method: as §1
# AgLsb4 = molecular target: AgLsb4
# Summary of the method: as §1
# AgMyo5 = molecular target: AgMyo5
# Summary of the method: as §1
# AgNbp2 = molecular target: AgNbp2
# Summary of the method: as §1
# AgRvs167 = molecular target: AgRvs167
# Summary of the method: as §1
# AgSho1 = molecular target: AgSho1
# Summary of the method: as §1
# AgSla1-D1-D2 = molecular target: AgSla1-D1-D2
# Summary of the method: as §1
# AgSla1-D3 = molecular target: AgSla1-D3
# Summary of the method: as §1
# CaAbp1-D1 = molecular target: CaAbp1-D1
# Summary of the method: as §1
# CaAbp1-D2 = molecular target: CaAbp1-D2
# Summary of the method: as §1
# CaBbc1 = molecular target: CaBbc1
# Summary of the method: as §1
# CaBem1-D1 = molecular target: CaBem1-D1
# Summary of the method: as §1
# CaBzz1-D1 = molecular target: CaBzz1-D1
# Summary of the method: as §1
# CaBzz1-D2 = molecular target: CaBzz1-D2
# Summary of the method: as §1
# CaCyk3 = molecular target: CaCyk3
# Summary of the method: as §1
# CaFus1 = molecular target: CaFus1
# Summary of the method: as §1
# CaHof1 = molecular target: CaHof1
# Summary of the method: as §1
# CaHse1 = molecular target: CaHse1
# Summary of the method: as §1
# CaLsb1 = molecular target: CaLsb1
# Summary of the method: as §1
# CaLsb4 = molecular target: CaLsb4
# Summary of the method: as §1
# CaMyo5 = molecular target: CaMyo5
# Summary of the method: as §1
# CaNbp2 = molecular target: CaNbp2
# Summary of the method: as §1
# CaRvs167 = molecular target: CaRvs167
# Summary of the method: as §1
# CaRvs167-3 = molecular target: CaRvs167-3
# Summary of the method: as §1
# CaSho1 = molecular target: CaSho1
# Summary of the method: as §1
# CaSla1-D1-D2 = molecular target: CaSla1-D1-D2
# Summary of the method: as §1
# CaSla1-D3 = molecular target: CaSla1-D3
# Summary of the method: as §1
# ScAbp1 = molecular target: ScAbp1
# Summary of the method: as §1
# ScBbc1 = molecular target: ScBbc1
# Summary of the method: as §1
# ScBem1-D1 = molecular target: ScBem1-D1
# Summary of the method: as §1
# ScBzz1-D1 = molecular target: ScBzz1-D1
# Summary of the method: as §1
# ScBzz1-D2 = molecular target: ScBzz1-D2
# Summary of the method: as §1
# ScCyk3 = molecular target: ScCyk3
# Summary of the method: as §1
# ScFus1 = molecular target: ScFus1
# Summary of the method: as §1
# ScHof1 = molecular target: ScHof1
# Summary of the method: as §1
# ScHse1 = molecular target: ScHse1
# Summary of the method: as §1
# ScLsb1 = molecular target: ScLsb1
# Summary of the method: as §1
# ScLsb2 = molecular target: ScLsb2
# Summary of the method: as §1
# ScLsb3 = molecular target: ScLsb3
# Summary of the method: as §1
# ScLsb4 = molecular target: ScLsb4
# Summary of the method: as §1
# ScMyo3 = molecular target: ScMyo3
# Summary of the method: as §1
# ScMyo5 = molecular target: ScMyo5
# Summary of the method: as §1
# ScNbp2 = molecular target: ScNbp2
# Summary of the method: as §1
# ScPex13 = molecular target: ScPex13
# Summary of the method: as §1
# ScRvs167 = molecular target: ScRvs167
# Summary of the method: as §1
# ScSho1 = molecular target: ScSho1
# Summary of the method: as §1
# ScSla1-D1-D2 = molecular target: ScSla1-D1-D2
# Summary of the method: as §1
# ScSla1-D3 = molecular target: ScSla1-D3
# Summary of the method: as §1
# SpAbp1-D1 = molecular target: SpAbp1-D1
# Summary of the method: as §1
# SpBbc1 = molecular target: SpBbc1
# Summary of the method: as §1
# SpBzz1-D1 = molecular target: SpBzz1-D1
# Summary of the method: as §1
# SpBzz1-D2 = molecular target: SpBzz1-D2
# Summary of the method: as §1
# SpCyk3 = molecular target: SpCyk3
# Summary of the method: as §1
# SpHof1 = molecular target: SpHof1
# Summary of the method: as §1
# SpHof1-2 = molecular target: SpHof1-2
# Summary of the method: as §1
# SpHof1-3 = molecular target: SpHof1-3
# Summary of the method: as §1
# SpHse1 = molecular target: SpHse1
# Summary of the method: as §1
# SpLsb1 = molecular target: SpLsb1
# Summary of the method: as §1
# SpLsb4 = molecular target: SpLsb4
# Summary of the method: as §1
# SpMyo1 = molecular target: SpMyo1
# Summary of the method: as §1
# SpNbp2 = molecular target: SpNbp2
# Summary of the method: as §1
# SpPex13 = molecular target: SpPex13
# Summary of the method: as §1
# SpRvs167 = molecular target: SpRvs167
# Summary of the method: as §1
# SpSla1-D1-D2 = molecular target: SpSla1-D1-D2
# Summary of the method: as §1
# SpSla1-D3 = molecular target: SpSla1-D3
# Summary of the method: as §1
binder,measurement,setting,value
LLRRTIPKRPFYHVL,SPOT peptide array binding signal intensity,AgAbp1,66.5
same,SPOT peptide array binding signal intensity,AgBbc1,73.8
same,SPOT peptide array binding signal intensity,AgBem1-D1,44.5
same,SPOT peptide array binding signal intensity,AgBzz1-D1,13
same,SPOT peptide array binding signal intensity,AgBzz1-D2,200
same,SPOT peptide array binding signal intensity,AgCyk3,≤ 0
same,SPOT peptide array binding signal intensity,AgFus1,295
same,SPOT peptide array binding signal intensity,AgHof1,11.5
same,SPOT peptide array binding signal intensity,AgHse1,828
same,SPOT peptide array binding signal intensity,AgLsb1,1
same,SPOT peptide array binding signal intensity,AgLsb4,79
same,SPOT peptide array binding signal intensity,AgMyo5,≤ 0
same,SPOT peptide array binding signal intensity,AgNbp2,121
same,SPOT peptide array binding signal intensity,AgRvs167,4.5
same,SPOT peptide array binding signal intensity,AgSho1,59
same,SPOT peptide array binding signal intensity,AgSla1-D1-D2,108
same,SPOT peptide array binding signal intensity,AgSla1-D3,0.5
same,SPOT peptide array binding signal intensity,CaAbp1-D1,604
same,SPOT peptide array binding signal intensity,CaAbp1-D2,775
same,SPOT peptide array binding signal intensity,CaBbc1,427
same,SPOT peptide array binding signal intensity,CaBem1-D1,8.5
same,SPOT peptide array binding signal intensity,CaBzz1-D1,71.5
same,SPOT peptide array binding signal intensity,CaBzz1-D2,39.5
same,SPOT peptide array binding signal intensity,CaCyk3,156
same,SPOT peptide array binding signal intensity,CaFus1,314
same,SPOT peptide array binding signal intensity,CaHof1,0.5
same,SPOT peptide array binding signal intensity,CaHse1,22
same,SPOT peptide array binding signal intensity,CaLsb1,0.5
same,SPOT peptide array binding signal intensity,CaLsb4,94.5
same,SPOT peptide array binding signal intensity,CaMyo5,0.5
same,SPOT peptide array binding signal intensity,CaNbp2,262
same,SPOT peptide array binding signal intensity,CaRvs167,48.2
same,SPOT peptide array binding signal intensity,CaRvs167-3,92
same,SPOT peptide array binding signal intensity,CaSho1,608
same,SPOT peptide array binding signal intensity,CaSla1-D1-D2,140
same,SPOT peptide array binding signal intensity,CaSla1-D3,3
same,SPOT peptide array binding signal intensity,ScAbp1,23.5
same,SPOT peptide array binding signal intensity,ScBbc1,25.5
same,SPOT peptide array binding signal intensity,ScBem1-D1,7
same,SPOT peptide array binding signal intensity,ScBzz1-D1,3.5
same,SPOT peptide array binding signal intensity,ScBzz1-D2,13
same,SPOT peptide array binding signal intensity,ScCyk3,26
same,SPOT peptide array binding signal intensity,ScFus1,307
same,SPOT peptide array binding signal intensity,ScHof1,1.5
same,SPOT peptide array binding signal intensity,ScHse1,898
same,SPOT peptide array binding signal intensity,ScLsb1,44.2
same,SPOT peptide array binding signal intensity,ScLsb2,13
same,SPOT peptide array binding signal intensity,ScLsb3,855
same,SPOT peptide array binding signal intensity,ScLsb4,18.5
same,SPOT peptide array binding signal intensity,ScMyo3,0.5
same,SPOT peptide array binding signal intensity,ScMyo5,≤ 0
same,SPOT peptide array binding signal intensity,ScNbp2,343
same,SPOT peptide array binding signal intensity,ScPex13,110
same,SPOT peptide array binding signal intensity,ScRvs167,612
same,SPOT peptide array binding signal intensity,ScSho1,357
same,SPOT peptide array binding signal intensity,ScSla1-D1-D2,146
same,SPOT peptide array binding signal intensity,ScSla1-D3,2
same,SPOT peptide array binding signal intensity,SpAbp1-D1,402
same,SPOT peptide array binding signal intensity,SpBbc1,5
same,SPOT peptide array binding signal intensity,SpBzz1-D1,76
same,SPOT peptide array binding signal intensity,SpBzz1-D2,≤ 0
same,SPOT peptide array binding signal intensity,SpCyk3,≤ 0
same,SPOT peptide array binding signal intensity,SpHof1,73
same,SPOT peptide array binding signal intensity,SpHof1-2,3.25
same,SPOT peptide array binding signal intensity,SpHof1-3,401
same,SPOT peptide array binding signal intensity,SpHse1,372
same,SPOT peptide array binding signal intensity,SpLsb1,36.5
same,SPOT peptide array binding signal intensity,SpLsb4,463
same,SPOT peptide array binding signal intensity,SpMyo1,0.5
same,SPOT peptide array binding signal intensity,SpNbp2,181
same,SPOT peptide array binding signal intensity,SpPex13,1.5
same,SPOT peptide array binding signal intensity,SpRvs167,227
same,SPOT peptide array binding signal intensity,SpSla1-D1-D2,≤ 0
same,SPOT peptide array binding signal intensity,SpSla1-D3,11

# Reference: the supplement of paper PMC4466140
